# From the supplement of paper PMC11732987, “Enantioselective OTUD7B fragment discovery through chemoproteomics screening and high-throughput optimisation” (Communications Chemistry, 2025)
# Unmarked numbers belong to inactive results.
# Tests used:
# Assay in all cases: log2 ratio of Biotin-Ahx-Ub-VS probe labelling (fragment/DMSO); higher = less target engagement (more negative = stronger competition), active = hit call of the paper (q ≤ 0.05, log2 ratio ≤ -1)
# Conditions in all cases: compound concentration: 200 uM; treatment time: 3 h
# ALG13 = target: T1, ALG13 (UniProt Q9NP73)
# T1 sequence (whole entry): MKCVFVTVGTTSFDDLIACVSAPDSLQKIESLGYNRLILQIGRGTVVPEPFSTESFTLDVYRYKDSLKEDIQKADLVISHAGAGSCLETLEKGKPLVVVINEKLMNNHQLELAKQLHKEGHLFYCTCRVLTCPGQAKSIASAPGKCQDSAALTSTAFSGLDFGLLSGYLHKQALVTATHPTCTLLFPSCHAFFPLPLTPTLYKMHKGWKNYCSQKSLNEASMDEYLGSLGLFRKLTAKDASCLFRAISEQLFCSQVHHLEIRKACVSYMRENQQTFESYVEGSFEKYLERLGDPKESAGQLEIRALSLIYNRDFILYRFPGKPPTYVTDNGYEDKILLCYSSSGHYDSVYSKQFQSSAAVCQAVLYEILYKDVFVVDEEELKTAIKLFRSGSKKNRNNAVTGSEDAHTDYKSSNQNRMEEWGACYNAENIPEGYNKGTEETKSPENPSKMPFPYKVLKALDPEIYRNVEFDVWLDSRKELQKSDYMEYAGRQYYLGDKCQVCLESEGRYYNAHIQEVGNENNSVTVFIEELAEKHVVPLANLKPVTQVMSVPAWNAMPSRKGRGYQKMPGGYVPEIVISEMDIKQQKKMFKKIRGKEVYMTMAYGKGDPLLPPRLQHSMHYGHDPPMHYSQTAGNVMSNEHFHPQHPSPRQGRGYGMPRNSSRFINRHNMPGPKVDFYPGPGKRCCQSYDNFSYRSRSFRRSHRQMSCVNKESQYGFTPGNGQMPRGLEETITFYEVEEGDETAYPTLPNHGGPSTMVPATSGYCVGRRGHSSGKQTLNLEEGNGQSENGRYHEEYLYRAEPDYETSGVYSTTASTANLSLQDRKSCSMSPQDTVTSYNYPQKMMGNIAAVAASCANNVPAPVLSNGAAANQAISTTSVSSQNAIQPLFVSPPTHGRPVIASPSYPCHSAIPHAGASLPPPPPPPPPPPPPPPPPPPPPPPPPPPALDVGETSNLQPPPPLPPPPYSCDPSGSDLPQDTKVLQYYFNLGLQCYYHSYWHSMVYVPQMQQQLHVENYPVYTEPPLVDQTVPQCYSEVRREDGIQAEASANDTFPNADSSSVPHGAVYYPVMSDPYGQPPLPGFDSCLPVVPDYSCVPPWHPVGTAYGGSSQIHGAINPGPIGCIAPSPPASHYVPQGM
# Method in brief: (§1)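 The table lists average log2 ratios of fragment over vehicle, from an unpaired t-test on global-median-normalised Spectronaut label-free quantities. Proteins with ≥2 unique peptides were used. Samples were HEK293T lysate (495 µg) treated in triplicate with fragment at 200 µM or vehicle for 3 h, then with Biotin-Ahx-Ub-VS (0.5 µM final) for 1 h, with labelled DUBs NeutrAvidin-enriched and run by diaPASEF LC-MS/MS.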
# ATXN3 = ATXN3 (UniProt P54252)
# Chain of ATXN3 (P54252 whole entry): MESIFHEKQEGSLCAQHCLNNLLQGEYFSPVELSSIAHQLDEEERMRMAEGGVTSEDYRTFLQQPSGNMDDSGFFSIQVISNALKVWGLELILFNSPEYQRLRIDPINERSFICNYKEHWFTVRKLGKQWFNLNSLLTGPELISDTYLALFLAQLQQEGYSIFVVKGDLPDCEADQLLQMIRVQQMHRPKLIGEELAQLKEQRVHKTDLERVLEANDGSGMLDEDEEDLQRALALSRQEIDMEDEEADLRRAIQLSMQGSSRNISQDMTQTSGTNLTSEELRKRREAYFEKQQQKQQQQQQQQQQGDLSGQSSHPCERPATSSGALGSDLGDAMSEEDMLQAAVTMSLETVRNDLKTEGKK
# Method in brief: as §1
# BAP1 = target: T2, BAP1 (UniProt Q92560)
# T2 sequence (whole entry): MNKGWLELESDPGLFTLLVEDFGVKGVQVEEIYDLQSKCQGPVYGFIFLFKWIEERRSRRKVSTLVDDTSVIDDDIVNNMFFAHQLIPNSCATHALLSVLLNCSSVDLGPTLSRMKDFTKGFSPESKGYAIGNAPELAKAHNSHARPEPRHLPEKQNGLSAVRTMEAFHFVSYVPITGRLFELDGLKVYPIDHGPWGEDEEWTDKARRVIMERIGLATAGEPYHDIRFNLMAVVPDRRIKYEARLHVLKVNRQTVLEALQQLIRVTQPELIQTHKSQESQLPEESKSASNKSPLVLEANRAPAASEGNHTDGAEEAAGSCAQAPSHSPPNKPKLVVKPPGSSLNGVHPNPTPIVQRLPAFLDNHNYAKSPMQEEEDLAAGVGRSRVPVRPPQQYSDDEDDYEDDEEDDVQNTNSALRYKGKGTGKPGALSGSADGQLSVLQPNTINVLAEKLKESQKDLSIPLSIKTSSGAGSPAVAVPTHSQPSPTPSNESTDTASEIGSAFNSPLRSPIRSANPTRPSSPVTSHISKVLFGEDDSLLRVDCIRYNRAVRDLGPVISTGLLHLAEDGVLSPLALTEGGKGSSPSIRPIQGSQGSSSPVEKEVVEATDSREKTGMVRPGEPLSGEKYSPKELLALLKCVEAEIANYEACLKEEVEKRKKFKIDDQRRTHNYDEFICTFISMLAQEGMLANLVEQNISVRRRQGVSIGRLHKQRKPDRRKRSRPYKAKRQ
# Method in brief: as §1
# EIF3F = EIF3F (UniProt O00303)
# Chain of EIF3F (O00303 whole entry): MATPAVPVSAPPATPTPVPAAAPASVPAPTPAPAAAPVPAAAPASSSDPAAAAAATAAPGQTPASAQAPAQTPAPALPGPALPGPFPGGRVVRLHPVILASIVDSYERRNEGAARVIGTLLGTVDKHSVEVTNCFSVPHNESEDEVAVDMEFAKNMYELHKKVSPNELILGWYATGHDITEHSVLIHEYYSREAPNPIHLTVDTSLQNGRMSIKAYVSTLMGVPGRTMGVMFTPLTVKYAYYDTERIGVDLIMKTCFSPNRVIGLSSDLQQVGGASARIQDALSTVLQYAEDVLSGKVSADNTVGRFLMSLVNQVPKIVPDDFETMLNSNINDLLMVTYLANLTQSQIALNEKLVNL
# Method in brief: as §1
# EIF3H = EIF3H (UniProt O15372)
# Chain of EIF3H (O15372 whole entry): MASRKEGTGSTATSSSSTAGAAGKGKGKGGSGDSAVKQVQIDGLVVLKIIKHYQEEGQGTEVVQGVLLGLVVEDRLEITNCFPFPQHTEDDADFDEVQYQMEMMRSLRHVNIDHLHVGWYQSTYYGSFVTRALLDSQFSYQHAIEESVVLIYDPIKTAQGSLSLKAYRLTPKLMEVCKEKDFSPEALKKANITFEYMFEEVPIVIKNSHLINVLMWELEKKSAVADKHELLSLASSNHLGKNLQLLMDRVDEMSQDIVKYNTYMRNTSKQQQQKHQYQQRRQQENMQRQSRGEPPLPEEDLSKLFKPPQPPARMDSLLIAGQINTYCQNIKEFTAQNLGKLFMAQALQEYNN
# Method in brief: as §1
# FAM105A = target: T3, FAM105A (UniProt Q9NUU6)
# T3 sequence (whole entry): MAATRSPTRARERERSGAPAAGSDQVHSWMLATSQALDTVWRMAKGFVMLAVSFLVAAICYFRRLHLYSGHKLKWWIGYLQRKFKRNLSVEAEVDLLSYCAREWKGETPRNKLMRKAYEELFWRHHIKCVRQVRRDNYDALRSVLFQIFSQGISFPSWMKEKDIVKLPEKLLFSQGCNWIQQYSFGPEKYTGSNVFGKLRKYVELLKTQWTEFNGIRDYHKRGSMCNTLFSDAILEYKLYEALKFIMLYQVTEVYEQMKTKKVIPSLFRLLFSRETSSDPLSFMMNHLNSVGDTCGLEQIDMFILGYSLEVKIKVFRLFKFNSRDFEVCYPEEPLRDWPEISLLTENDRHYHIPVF
# Method in brief: as §1
# OTUB1 = OTUB1 (UniProt Q96FW1)
# Chain of OTUB1 (Q96FW1 whole entry): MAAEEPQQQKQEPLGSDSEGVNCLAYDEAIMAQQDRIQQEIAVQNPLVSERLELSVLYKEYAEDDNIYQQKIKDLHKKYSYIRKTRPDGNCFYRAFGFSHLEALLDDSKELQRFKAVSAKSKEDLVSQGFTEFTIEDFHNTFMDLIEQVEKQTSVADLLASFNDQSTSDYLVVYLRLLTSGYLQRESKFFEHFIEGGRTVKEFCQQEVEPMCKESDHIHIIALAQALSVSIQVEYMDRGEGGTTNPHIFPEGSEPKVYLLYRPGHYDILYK
# Method in brief: as §1
# OTUD4 = target: T4, OTUD4 (UniProt Q01804)
# T4 sequence (whole entry): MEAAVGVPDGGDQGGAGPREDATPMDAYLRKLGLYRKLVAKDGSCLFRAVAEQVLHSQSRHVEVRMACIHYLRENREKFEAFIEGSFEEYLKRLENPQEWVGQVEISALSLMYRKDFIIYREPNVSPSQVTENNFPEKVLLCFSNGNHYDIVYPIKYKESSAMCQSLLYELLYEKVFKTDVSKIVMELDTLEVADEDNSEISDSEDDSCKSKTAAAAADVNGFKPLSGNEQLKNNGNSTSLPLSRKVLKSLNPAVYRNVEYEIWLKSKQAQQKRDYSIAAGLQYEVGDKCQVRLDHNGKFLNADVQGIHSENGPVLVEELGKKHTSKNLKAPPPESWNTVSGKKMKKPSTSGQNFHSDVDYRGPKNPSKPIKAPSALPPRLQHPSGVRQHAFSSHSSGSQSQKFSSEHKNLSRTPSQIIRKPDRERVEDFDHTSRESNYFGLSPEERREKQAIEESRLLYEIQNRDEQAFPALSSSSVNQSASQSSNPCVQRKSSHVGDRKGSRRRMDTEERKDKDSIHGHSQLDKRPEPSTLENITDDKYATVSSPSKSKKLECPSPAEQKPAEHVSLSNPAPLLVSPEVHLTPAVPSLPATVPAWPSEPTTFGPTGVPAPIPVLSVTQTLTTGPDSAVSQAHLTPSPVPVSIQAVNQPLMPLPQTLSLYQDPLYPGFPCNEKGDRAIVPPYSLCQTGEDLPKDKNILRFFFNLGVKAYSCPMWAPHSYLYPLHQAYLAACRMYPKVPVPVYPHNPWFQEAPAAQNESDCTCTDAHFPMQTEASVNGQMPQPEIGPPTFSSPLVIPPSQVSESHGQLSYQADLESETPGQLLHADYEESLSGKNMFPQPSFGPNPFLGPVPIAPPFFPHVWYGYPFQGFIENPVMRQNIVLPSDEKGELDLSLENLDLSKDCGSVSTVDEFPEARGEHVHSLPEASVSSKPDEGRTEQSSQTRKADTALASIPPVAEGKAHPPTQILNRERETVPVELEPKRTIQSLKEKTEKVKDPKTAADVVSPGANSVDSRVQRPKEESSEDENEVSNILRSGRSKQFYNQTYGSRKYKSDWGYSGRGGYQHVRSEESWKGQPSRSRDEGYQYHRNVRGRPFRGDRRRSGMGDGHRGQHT
# Method in brief: as §1
# OTUD5 = target: T5, OTUD5 (UniProt Q96G74)
# T5 sequence (whole entry): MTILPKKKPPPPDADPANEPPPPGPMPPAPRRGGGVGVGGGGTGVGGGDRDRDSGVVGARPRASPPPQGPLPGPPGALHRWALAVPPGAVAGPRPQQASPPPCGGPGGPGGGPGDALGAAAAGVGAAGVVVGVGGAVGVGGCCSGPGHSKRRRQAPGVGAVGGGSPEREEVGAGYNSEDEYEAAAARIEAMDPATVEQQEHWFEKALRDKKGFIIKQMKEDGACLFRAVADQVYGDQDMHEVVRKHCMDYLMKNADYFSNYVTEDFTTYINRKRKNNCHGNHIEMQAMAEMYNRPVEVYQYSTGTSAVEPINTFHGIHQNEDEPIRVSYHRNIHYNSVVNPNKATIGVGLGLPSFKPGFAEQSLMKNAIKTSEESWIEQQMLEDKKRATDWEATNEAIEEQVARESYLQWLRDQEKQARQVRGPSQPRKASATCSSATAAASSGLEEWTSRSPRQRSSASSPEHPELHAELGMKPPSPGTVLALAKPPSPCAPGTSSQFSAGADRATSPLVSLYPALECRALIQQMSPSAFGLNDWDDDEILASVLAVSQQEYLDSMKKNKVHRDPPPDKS
# Method in brief: as §1
Compound,log2 ratio of Biotin-Ahx-Ub-VS probe labelling (ALG13),log2 ratio of Biotin-Ahx-Ub-VS probe labelling (ATXN3),log2 ratio of Biotin-Ahx-Ub-VS probe labelling (BAP1),log2 ratio of Biotin-Ahx-Ub-VS probe labelling (EIF3F),log2 ratio of Biotin-Ahx-Ub-VS probe labelling (EIF3H),log2 ratio of Biotin-Ahx-Ub-VS probe labelling (FAM105A),log2 ratio of Biotin-Ahx-Ub-VS probe labelling (OTUB1),log2 ratio of Biotin-Ahx-Ub-VS probe labelling (OTUD4),log2 ratio of Biotin-Ahx-Ub-VS probe labelling (OTUD5)
CS(=O)(=O)c1ccc(CNC(=O)CCl)cc1,-0.0665,-0.381,-3.17 (active),-0.177,-0.0369,-0.0581,-0.0582,-0.317,-0.368
COc1ccc(C2CCCN2C(=O)CCl)c(OC)c1 (stereo not drawn),-0.266,-0.54,-3.55 (active),-0.23,-0.25,0.0093,0.0641,0.0731,-0.185
